aSyn 5UTR act – Activators via SNCA 5'UTR binding, MLPCN; alpha-synuclein 5'UTR reporter, activators screen; activity score, % (tested at 7.5 µM), hits read low; actives 7.1% (n = 300,000); in the data active = activity score below about -60%
* hit, by the source's call. Only a sample is shown.

SMILES	aSyn 5UTR act
Cc1cccc(CSc2nnc(-c3ccccn3)n2N)c1	-69*
CCN(C(=O)c1ccco1)c1nnc(-c2cccnc2)s1	-137*
O=[N+]([O-])c1ccccc1N/N=C/c1c[nH]c2ccccc12	-105*
COCCN(C(C)=O)c1nnc(-c2ccccn2)s1	-66*
Cc1cc(N2CCOCC2)nc2ccc(NC(=O)CCC(=O)N3CCN(c4cccc(C(F)(F)F)c4)CC3)cc12	-72*
Cc1ccc(NC(=S)NCCCN2CCOCC2)cc1	-63*
CCN(CC)CCN1C(=O)/C(=C\c2ccc(Cl)c([N+](=O)[O-])c2)SC1=Nc1ccc(OC)cc1	74
Cc1ccc2nc(N3C(=O)CNC3=S)sc2c1	-68*
Cc1ccccc1-c1cc(-c2ccccc2O)n[nH]1	-183*
O=C(/C=C(/c1ccc(Cl)cc1)n1cncn1)c1ccccc1	-62*
CCCCn1nnc(NC(=O)c2cc3ccccc3o2)n1	-137*
CN1C(=O)C2C=CC1C1C(=O)N(c3ccccc3)C(=O)C21 (configuration not stated)	-302*
N/C(=N\OC(=O)c1ccc(Cl)cc1Cl)c1ccncc1	-112*
COc1ccc(NC(=O)C(=S)N2CCCC2)cc1	-63*
CCCOC(=O)Nc1nc2ccccc2o1	-99*
O=C(Nc1ccc(-c2nnn(CC(=O)N3CCN(C(=O)c4ccco4)CC3)n2)cc1)c1ccccc1F	-71*
Cc1ccc(CNC(=O)Cc2ccc(-c3ccccc3)cc2)cc1	73
Cc1ccc(/C=N/NC(=O)c2ccc3ccccc3c2)s1	-132*
O=C(CCN1CCC(c2cccs2)=N1)c1cccs1	-94*
O=[N+]([O-])c1ccc(O)c(C=Nc2ccc3nc(-c4ccccc4)[nH]c3c2)c1	-166*
O=C(CCl)c1ccc2c(c1)CCN2C(=O)C1CC1	-94*
Cc1cc2oc(C(=O)Nc3cccnc3)c(C)c2cc1C	-114*
O=C(N/N=C/c1ccco1)Nc1ccccc1	-130*
Cc1ccccc1NCc1nc2ccccc2n1C	-126*
CCSc1nnc(NC(=O)c2csc(C)c2)s1	-176*
SMILES	aSyn 5UTR act
CCOc1cc(/C=C2\SC(=S)N(Nc3ccccc3)C2=O)ccc1O	-165*
O=C1C2C3C=CC(C4CC34)C2C(=O)N1/N=C/c1c[nH]c2ccccc12 (configuration not stated)	-141*
COc1ccc(C(=O)COC(=O)c2ccc(N(C)C)cc2)cc1	-64*
Cc1nc(-c2ccc(NC(=O)c3ccccc3C)cc2)cs1	-123*
Cc1ccc(NC(=O)CSc2nccn2C)cc1F	-62*
Cc1ccc2cc(NC(=O)c3ccccc3)ccc2n1	-85*
Cc1cc(N2CCN(Cc3cn(C)nc3-c3ccccc3F)CC2)cc(C)n1	91
Cc1ccsc1/C=N/NC(=O)c1ccccn1	-151*
Nc1ccc(-c2cc3ccccc3oc2=O)cc1	106
COc1cc(SC)ccc1C(=O)NCC1CCCCC1	-67*
Cc1ccc(-c2ccc(S(=O)(=O)N3CC(C)OC(C)C3)cc2)cc1 (configuration not stated)	-78*
CCCCc1ccc(NC(=O)Nc2cccnc2)cc1	-102*
CC1CCN(C(=O)CSc2nc3ccccc3s2)CC1	-154*
CCCCNC(=O)C1CC(c2cccc(F)c2)=NO1 (configuration not stated)	-94*
O=C(Oc1ccc(-c2cnc3ccccc3n2)cc1)c1ccc(Cl)c([N+](=O)[O-])c1	-129*
O=C1C(C=Nc2ccc(F)cc2)=C(O)c2ccccc21	-214*
CN(C)c1ccc(NC(=O)CSc2nc(N)c(C(=O)Nc3ccc(N(C)C)cc3)s2)cc1	-151*
C=CCOc1c(OC)cc(/C=N/Nc2cccc(C(=O)O)c2)c(Br)c1Br	-177*
Cn1nnnc1SCC(=O)Nc1ccc2c(c1)OCO2	-99*
CC(=O)c1c(C)nc(-c2ccccc2)nc1N	-72*
Cc1ccccc1-n1c(C)cc(/C=N/Nc2ccc([N+](=O)[O-])cn2)c1C	-76*
Cc1cc(=O)oc2cc(NC(=O)CCOc3ccccc3)ccc12	-82*
COc1ccc(/C=C/C2=Nc3ccccc3NC(C)(C)C2)cc1OC	-78*
COc1ccc(/C=N\NC(=O)c2cccc(F)c2)cc1COc1ccccc1	88
O=c1c(Cl)nc2cc(Cl)ccc2n1CCNc1ncc(C(F)(F)F)cc1Cl	110
SMILES	aSyn 5UTR act
Cc1ccc(S(=O)(=O)CCC(=O)N(CCCN2CCOCC2)c2nc3ccccc3s2)cc1	-119*
O=C(CN1C(=O)c2ccccc2S1(=O)=O)c1ccc2c(c1)OCCCO2	114
COc1ccc(-c2nnc3c4ccccc4c(C)nn23)cc1	-206*
COc1ccc(-c2oc3ccccc3c(=O)c2OC(C)=O)cc1	-174*
COc1ccc(Nc2cc3n(c(=O)n2)CCc2cc(OC)c(OC)cc2-3)c(C)c1	80
O=c1c2ccccc2nc2ccc(NCc3ccco3)nn12	-144*
CC(C)c1ccc(/C=N/NC(=O)CCNC(=O)c2ccccc2)cc1	-63*
Cc1ccc(/C=C2\Sc3ccccc3C2=O)s1	-104*
CCOC(=O)c1sc(NC(=O)Nc2ccc(Cl)cc2)cc1C	-135*
Cc1ccc(/C=C2/SC(=S)N(CCCC(=O)Nc3ccc(O)cc3)C2=O)cc1	86
Clc1cccc(Cl)c1COn1nnc2ccccc21	-149*
Cc1cc(C(=O)COC(=O)c2ccc(N)c([N+](=O)[O-])c2)c(C)n1Cc1ccc2c(c1)OCO2	-164*
COc1ccccc1-c1cc(C(=O)Nc2cccnc2)no1	55
Nc1ccc2nn(-c3ccc(F)cc3)nc2c1	-108*
O=C(COc1ccccc1Br)Nc1ccc2c(c1)OCCCO2	-133*
Cc1ccc(/C=N/NC(=O)c2ccoc2C)s1	-120*
O=C(Nc1cc(S(=O)(=O)N2CCCCC2)ccc1Cl)c1ccccc1NS(=O)(=O)c1ccc(F)cc1	63
Cc1ccc2cc3c(N)c(C(=O)N4CC(=O)Nc5ccccc54)sc3nc2c1	82
O=C(NCCc1ccccc1)c1ccc2nccnc2c1	63
Cc1ccc(C)c(C(=O)CSc2nnnn2C(C)C)c1	-65*
COc1ccc(-c2nn(-c3ccccc3)cc2/C=N/NC(=O)c2ccc3c(c2)OCO3)cc1	-116*
CSc1ccccc1C(=O)NCCSc1ccccc1	-66*
O=C(c1ccc2nc(Cc3cccc(Cl)c3)oc2c1)N1CCOCC1	-99*
O=C(NC1CCCCCC1)c1ccc(CN2CCOCC2)cc1	-122*
NC(=O)c1sc2nc(-c3ccco3)ccc2c1N	-62*
SMILES	aSyn 5UTR act
Cc1ccc(NC(=S)NNC(=O)Nc2ccccc2)cc1	-132*
O=C1c2ccccc2NC(c2ccccc2O)N1c1ccc(F)cc1 (configuration not stated)	-98*
COc1cc(NC(=O)CCc2ccccc2)nc(OC)n1	-71*
Cc1ccc(C2=N/C(=C\N(C)C)C(=O)O2)cc1	-144*
COc1cccc(Nc2nc(-c3ccc(O)cc3)cs2)c1	-191*
Cc1ccc(C(=O)c2oc3ccc(Cl)cc3c2NC(=O)CN2CCN(C)CC2)cc1	-108*
CN1C2=CC=CC=CC2=[N+](C)C12C([N+](=O)[O-])=CC(=[N+]([O-])[O-])C=C2[N+](=O)[O-] (configuration not stated)	-73*
CSc1ccccc1NC(=O)c1noc2c1CCC2	-103*
COc1ccc(-n2nc([N+](=O)[O-])c(=NCc3ccco3)n2O)cc1	-83*

Bioassay records from PubChem BioAssay.
